Sampled rows, rich in hits. Any-hit rate of the full collection: about 1.2%.
RTF Ca sens inh: cardiac RTF calcium desensitization. P19429+P45379. IANBD-labeled cardiac RTF, Ca2+ fluorescence. inhibition, % at 7.15 µM. hit rate 0.12% among 340,000. AID 493244;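 active means inhibition above the mean inhibition of all tested compounds plus 3 SD, cut at about 17% in these data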;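 further: assay run at fixed EC70 calcium of 1.6 mM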
GLD-1 RNA inh: GLD-1-TGE RNA interaction inhibition (C. elegans); Q17339; purified GLD-1 + fluorescein TGE RNA, fluorescence polarization; inhibition, % at 5.96 µM; hit rate 0.44% among 320,000;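 active means percent inhibition above a per-plate cutoff, the plate mean of test compounds plus 3 SD, cut at about 30% in these data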
Bcl-xL primary: inhibitors of human Bcl-xL; inhibition, % at 10.9 µM; GST-Bcl-xL / FITC-Bim BH3 peptide fluorescence polarization; AID 2129; hit rate 0.7% among 320,000; Q07817;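 active means inhibition above the mean of all tested compounds plus 3 SD, cutoff set per campaign, cut at about 30% in these data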;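 further: inhibitors lower millipolarization by displacing the labeled peptide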
Target sequence (Q07817 whole entry, looked up): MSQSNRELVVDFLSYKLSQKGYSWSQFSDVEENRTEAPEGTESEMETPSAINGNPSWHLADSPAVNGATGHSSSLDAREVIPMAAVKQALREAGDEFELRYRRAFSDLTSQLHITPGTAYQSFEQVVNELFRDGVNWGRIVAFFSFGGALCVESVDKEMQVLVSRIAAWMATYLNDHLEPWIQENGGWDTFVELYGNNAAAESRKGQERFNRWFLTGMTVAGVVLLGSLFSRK
eLon inh: inhibits E. coli Lon protease; P0A9M0; purified E. coli Lon protease, fluorescence polarization; inhibition, % at 7.94 µM; hit rate 0.42% among 360,000; AID 602123; in the data active means inhibition above about 13%, passing the limit was not always enough
cardiac RTF act: increases calcium sensitivity of human cardiac regulated thin filaments; AID 493008; activation, % at 7.2 µM; IANBD-labeled TnC RTF fluorescence at EC20 calcium; 0% EC20 calcium, 100% full calcium; hit rate 0.24% among 340,000; P19429+P45379;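 active means activation above the mean over all tested compounds plus 3 SD, cut at about 30% in these data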;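 further: rise in fluorescence read as greater calcium sensitivity of cardiac thin filaments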
Large screens that a line does not name were inactive.

O=C(C(NS(=O)(=O)c1cccs1)c1ccccc1)N1CCN(c2ccccc2)CC1 (stereo not given)	Bcl-xL primary 31
CCOC(=O)C1(CCOc2ccccc2)CCN(S(=O)(=O)N(C)C)CC1	none
N#Cc1c(SCC(=O)Nc2nc3ccccc3s2)sc2c(O)cc(=O)[nH]c12	Bcl-xL primary 30.6
CCN(CC)C(=O)Cn1c(=O)n(C)c2ccccc21	none
COc1ccc(NC(=O)/C(C#N)=C\c2ccc(N3CCOCC3)o2)cc1	cardiac RTF act 135
CCOC(=O)C1=C(Cc2ccc(OC)cc2)C(=O)c2ccccc2C1=O	eLon inh 28.4 (no result: GLD-1 RNA inh, Bcl-xL primary)
CCOC(=O)C1=C(CSc2nc3c(cc2C#N)CN(C)CC3)OC(N)=C(C#N)C1c1ccccc1 (stereo not given)	Bcl-xL primary 68
COC1CCCN(Cc2c(C(=O)N3CCN(C4CCCCC4)CC3)nc3ccccn23)C1 (stereo not given)	GLD-1 RNA inh 34.9, Bcl-xL primary 61.4
O=c1[nH]c(S)c(/C=C2\C=Nc3ccccc32)s1	GLD-1 RNA inh 45, Bcl-xL primary 77 (no result: RTF Ca sens inh, cardiac RTF act)
N#C/C(=C\c1coc2ccccc2c1=O)C(N)=S	none
CCCCC1=CC2=CC(=O)C(C)(OC(=O)C3CCCC3)C(=O)C2=CO1 (stereo not given)	GLD-1 RNA inh 36
COc1ccc(N2CCN(C(=O)CCS(=O)(=O)c3cccc4nsnc34)CC2)cc1	none
CC(=O)Oc1cc2cccc(OC(C)=O)c(=O)c2c(OC(C)=O)c1OC(C)=O	Bcl-xL primary 81
Cc1nnc(C)c2c(C)n(-c3ccccc3N)c(C)c12	GLD-1 RNA inh 45.6, Bcl-xL primary 95.8
COc1ccc(C2=CC3=C(Br)C(=O)C(C)(OC(=O)c4ccc(Cl)nc4)C(=O)C3=CO2)cc1 (stereo not given)	none (no result: RTF Ca sens inh, eLon inh, cardiac RTF act)
COC(=O)CCC(=O)OC1(C)C(=O)C2=CN(C(CO)CO)C(c3ccc(OC)cc3)=CC2=C(Br)C1=O (stereo not given)	Bcl-xL primary 38.2 (no result: RTF Ca sens inh, eLon inh, cardiac RTF act)
O=C(O)Cn1cc(/C=C/[N+](=O)[O-])c2ccccc21	none
COc1ccc(S(=O)(=O)Cc2ccc(C(=O)N3CCOCC3)o2)cc1	none
Cc1ccc(CNC(=O)c2cccc3c2C(=O)c2ccc(N4CCCCC4)cc2S3(=O)=O)cc1	GLD-1 RNA inh 71, cardiac RTF act 65
CC(C)/C=C1\CC/C(=C\c2ccc(N(C)C)cc2)C1=O	cardiac RTF act 64.1
CN1CCCC1CCNc1ccc2sc3ccccc3c(=O)c2c1 (stereo not given)	GLD-1 RNA inh 39, Bcl-xL primary 33
N#CC1=C(N)OC2=C(CC/C2=C\c2ccccc2Cl)C1c1ccccc1Cl (stereo not given)	cardiac RTF act 37.7
Cc1ccc(CN(Cc2cc3cc(C)ccc3[nH]c2=O)C(=O)N2CCOCC2)cc1	none
Nc1ccc(C(=O)N/N=C/c2cn(Cc3ccc(F)cc3)c3ccccc23)cc1	none (no result: GLD-1 RNA inh, Bcl-xL primary)
CN1CCc2cccc3c2C1Cc1ccc(O)c(O)c1-3 (stereo not given)	Bcl-xL primary 33.2
O=C(O)/C=C\c1ccccc1Oc1cccc(Cl)c1	Bcl-xL primary 32
N#C/C(=C\c1coc2ccc(O)cc2c1=O)C(=O)Nc1nc2ccccc2s1	cardiac RTF act 313
O=[N+]([O-])c1ccc(CN2CCN(c3ccc([N+](=O)[O-])cc3)CC2)cc1	none
Oc1ccc(N=Nc2n[nH]c(-c3ccccc3)n2)cc1	none
Cc1ccc(NC(=O)NCCN2CCN(C(=O)Nc3ccc(C)cc3)CC2)cc1	none
CCOC(=O)/C=C1/N(C)c2ccccc2C1(C)C	none
C=CCC1(C#N)C(=S)NC2=C(C(=O)CC(C)(C)C2)C1c1ccc(Br)cc1 (stereo not given)	none
O=C(CNS(=O)(=O)c1cccc(Br)c1)NCC1CCCCC1	none
O=C(O)c1ccccc1N/N=C/c1c(Sc2nnnn2-c2ccccc2)nc2ccccn2c1=O	none
O=C(NCCN1CCN(C(=O)Nc2ccccc2)CC1)Nc1ccccc1	Bcl-xL primary 112
Oc1sc(C=Nc2ccccc2)c2ccccc12	cardiac RTF act 75.3
CC(=O)[C@@H]1[C@@H](C(=O)c2ccc(F)cc2)[C@]2(C(=O)Nc3ccccc32)[C@H]2C=Cc3cc(F)ccc3N12	none
C=CCOC(=O)C1=C(C)OC(N)=C(C#N)C1c1ccc2c(c1)OCO2 (stereo not given)	none
Cc1ccc(Sc2cc(C(=O)NCCCN(C)C)c3ccccc3n2)cc1	GLD-1 RNA inh 68.6, Bcl-xL primary 78.0
CCC(C)(C(=O)NC1CCCCC1)N(C)C(=O)c1ccccn1 (stereo not given)	Bcl-xL primary 52
Cc1[nH]c2ccccc2c1/C=C/c1cc[n+](C)cc1	cardiac RTF act 94.8 (no result: GLD-1 RNA inh, Bcl-xL primary)
COc1ccc(C=NCCC2(O)CC(C)N(C)CC2C)cc1 (stereo not given)	Bcl-xL primary 31
O=C(O)c1cc([N+](=O)[O-])ccc1NCc1ccccc1Cl	none
CC1CCN(C(=O)/C(=C/c2ccccc2Cl)c2ccccc2)CC1	none
O=C(COc1ccc(Cl)cc1)NCc1ccccc1	cardiac RTF act 152
CCN(CC)C1=CC2=CC(=C(C#N)C#N)CCC2CC1 (stereo not given)	Bcl-xL primary 52, cardiac RTF act active
COC(=O)CCC(=O)OC1(C)C(=O)C2=COC(c3ccc(OC)cc3)=CC2=C(Br)C1=O (stereo not given)	Bcl-xL primary 33.0 (no result: RTF Ca sens inh, eLon inh, cardiac RTF act)
Cc1nn(-c2ccccc2)c2c1C(c1ccc(O)c(O)c1)N1C(=N2)C(Nc2ccccc2)=Nc2ccccc21 (stereo not given)	GLD-1 RNA inh 95, Bcl-xL primary 64
CCOC(=O)C1=C(Cc2ccc(C)cc2)C(=O)c2ccccc2C1=O	GLD-1 RNA inh 42.8 (no result: RTF Ca sens inh, eLon inh, cardiac RTF act)
CC1CCc2sc(C(=O)NN)cc2C1 (stereo not given)	GLD-1 RNA inh 72.0
CCOC(=O)C1=C(CSc2nc3c(cc2C#N)CCC3)OC(N)=C(C#N)C1c1ccccc1 (stereo not given)	none
CC(C)(CNc1ccc([N+](=O)[O-])cc1Cl)N1CCOCC1	none
O=C(Cc1ccccc1)N1O[C@H]2C=C[C@@H]1CC2	none (no result: GLD-1 RNA inh, Bcl-xL primary)
COc1cc(OC)c(S(=O)(=O)NC(C)C)cc1S(=O)(=O)NC(C)C	none
COC(=O)\C(C(C)=O)=C(/C=C/C=C/N(C)C)N(C)C	Bcl-xL primary 32
O=C(O)C1Nc2c(O)cccc2C2C=CCC12 (stereo not given)	RTF Ca sens inh 34.1, Bcl-xL primary 61.7
O=C(CCN1C(=O)C2C3C=CC(C3)C2C1=O)NCCN1CCCc2ccccc21 (stereo not given)	Bcl-xL primary 34
CC/C(=C(/CC)c1ccc(O)cc1)c1ccc(O)cc1	RTF Ca sens inh 18
O=Cc1c(-c2ccccc2)cc2oc3ccccc3cc1-2	none
COc1ccc(CNC(=O)c2ccc(CS(=O)Cc3ccc(Cl)cc3)o2)cc1 (stereo not given)	none
CC1CCCC(C)N1CCCNC(=O)C1CCCN(S(=O)(=O)N2CCCCC2)C1 (stereo not given)	none (no result: RTF Ca sens inh, GLD-1 RNA inh, Bcl-xL primary, cardiac RTF act)
CCOC(=O)c1cc2c(=O)n3ccccc3nc2n(Cc2ccco2)c1=NC(=O)c1ccc(OC)cc1OC	Bcl-xL primary 49
Cc1cccc(N2CCN(S(=O)(=O)c3c(C)[nH]c(C)c3C(=O)N3CCCCC3)CC2)c1C	none
CC(=O)Nc1ccc(C(=O)Nc2ccc(S(=O)(=O)N3CCCCC3)cc2)cc1	none
Cc1cccc(N2CCN(S(=O)(=O)c3c(C)[nH]c(C)c3C(=O)N3CCCC3)CC2)c1C	GLD-1 RNA inh 31
Cc1ccc(NC(=O)Cn2c(O)c(N=NS(=O)(=O)c3ccc(C)cc3)c3ccccc32)cc1	none
NS(=O)(=O)CCCc1ccccc1	none
Nn1c(SCC(=O)NC2CCS(=O)(=O)C2)nnc1-c1cccs1 (stereo not given)	none

Compound activity from PubChem.
